This is a sample that favours compounds with a hit; in the whole collection about 3.8% have one here.
FGF22 binding: shifts melting point of recombinant human FGF22; Q9HCT0; recombinant FGF22 thermal shift, SYPRO orange fluorescence; percent of sucrose octasulfate shift, DMSO zero; activity (Tm shift, normalised), % at 9.99 µM; 1.5% of 340,000 active;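 active means mean Tm shift, scaled 0 neutral to 100 positive control, at about 1.3% or above, every replicate too, limit read from the data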
Target sequence (Q9HCT0 whole entry, looked up): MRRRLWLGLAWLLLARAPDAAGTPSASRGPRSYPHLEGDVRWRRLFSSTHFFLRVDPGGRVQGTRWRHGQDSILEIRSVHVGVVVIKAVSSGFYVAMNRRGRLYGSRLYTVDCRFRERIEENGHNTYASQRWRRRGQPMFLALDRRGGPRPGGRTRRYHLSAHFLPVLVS
KLK7 zymogen act: activators of human kallikrein-7 zymogen; P49862; purified proKLK7, EDANS-DABCYL substrate fluorescence; 100% is mature enzyme control, 0% vehicle; activation, % at 7 µM; 0.9% of 370,000 active; AID 652039;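 active means activation above the mean of all tested compounds plus 3 SD, computed per campaign excluding outliers beyond control limits, cut at about 13% in these data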
Target sequence (P49862 whole entry, looked up): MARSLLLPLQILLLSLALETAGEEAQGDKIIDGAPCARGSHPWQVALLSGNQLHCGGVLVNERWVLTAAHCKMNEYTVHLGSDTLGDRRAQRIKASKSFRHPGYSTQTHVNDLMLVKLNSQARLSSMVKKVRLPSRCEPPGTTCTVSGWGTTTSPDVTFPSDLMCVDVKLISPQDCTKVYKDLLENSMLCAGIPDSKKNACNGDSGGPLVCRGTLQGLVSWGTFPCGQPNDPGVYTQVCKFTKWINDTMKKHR
ADAM10 inh: ADAM10 inhibition, QFRET primary screen; inhibition, % at 7 µM; 0.62% of 370,000 active; recombinant ADAM10, EDANS/DABCYL FRET peptide cleavage, 3 h;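 active means inhibition above a per-campaign cutoff equal to the mean of compounds falling between control-based bounds plus 3 SD, cut at about 20% in these data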;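 further: 0% = DMSO wells while the 100% control is not disclosed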
ADAM17 inh: inhibitors of human ADAM17 | 0.83% of 370,000 active | P78536 | inhibition, % at 6.95 µM | recombinant ADAM17, EDANS/DABCYL FRET peptide cleavage;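 active means inhibition above the mean of compounds lying between control limits plus 3 SD, set per campaign, cut at about 8.5% in these data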;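 further: 0% = DMSO-only wells as the low control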
Ecoli rRNA inh: inhibits bacterial ribosomal RNA function over humanized ribosomes; E. coli WT GFP vs humanized-ribosome RFP mutants, fluorescence, 24 h; hits give low values; DMSO median 0, no signal -100; GFP signal change (wild-type ribosome), % (no concentration beside the values); 1.6% of 350,000 active; AID 720706;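 active means significant combined selectivity score with lowered wild-type GFP, culture density cut under 30%, mutant RFP and density less affected; inactive means any of these conditions unmet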
KLK7 act conf: confirmation of human kallikrein-7 zymogen activators | AID 686949 | 68% of 3,200 active | shares compounds with KLK7 zymogen act | activation, % at 7 µM | purified proKLK7, EDANS-DABCYL substrate fluorescence; scaled: vehicle 0, mature enzyme 100;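 active means activation, as change over the incubation, above the mean of all tested compounds plus 3 SD, cut at about 13% in these data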
EDANS interfere: fluorescence interference counter-screen for KLK7 activators; shares compounds with KLK7 zymogen act; 80% of 3,200 active; AID 686952; activation, % at 7 µM; EDANS-DABCYL substrate fluorescence interference, no enzyme, 4 h; solvent 0%, active enzyme control 100%;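 active means activation above the all-compound mean plus 3 SD, ignoring values outside control-based bounds, cut at about 4.8% in these data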;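 further: value is the 4 h activation minus the activation read at time zero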
K7 EDANS ctr: optically interferes with EDANS-DABCYL fluorescence, kallikrein-7 activator counter-screen | AID 720493 | shares compounds with KLK7 zymogen act | 20% of 250 active | EDANS-DABCYL peptide fluorescence interference, no enzyme | EC50, µM;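 active means compounds that raise the fluorescence signal in this interference counterscreen, with EC50 at or below 10 µM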;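 further: intact quenched peptide substrate alone read at 355 nm excitation and 520 nm emission; signal is fluorescence gain from T0 to T4 after four hours at room temperature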
* = called active by the depositor; i = inactive; / = no result shown.

SMILES | FGF22 binding | KLK7 zymogen act | ADAM10 inh | ADAM17 inh | Ecoli rRNA inh | KLK7 act conf | EDANS interfere | others
COC(=O)[C@]12C[C@H](CC(=O)NCCC(C)C)C(=O)N(Cc3ccccc3)C1=C[C@H](COCc1ccccc1)O[C@@H]2C | / | -1 | 4 | -2 | / | / | /
O=C(NC1Cc2ccccc2C1)[C@H]1[C@H](CO)[C@H]2Cn3c(cccc3=O)[C@@H]1N2C(=O)CC1CC1 | 0 | / | / | / | 2 | / | /
COc1ccccc1S(=O)(=O)N[C@H]1CC[C@@H](CC(=O)N2CCOCC2)O[C@H]1CO | 0 | / | / | / | 3 | / | /
O=c1ccc2c(-c3ccccc3)c3ccc(O)cc3oc-2c1 | 0 | 25* | -49 | -20 | 50 | 49* | 51*
Nc1c(C(=O)NCCN2CCOCC2)c2nc3ccccc3nc2n1-c1cccc(F)c1 | / | 30* | i | i | / | -71 | -73
CCOCCC(=O)Nc1ccc2c(c1)c(=O)n(C)n2-c1ccccc1F | 0 | 21* | i | -448 | 4 | 21* | 22*
Cc1cc(=O)n2ccccc2c1C#N | / | 48* | i | i | / | 70* | 70*
Cc1cc(C)c2c(N)c3ccccc3nc2n1 | / | 16* | i | i | / | 70* | 77*
CC=Cc1ccc2n(c1=O)C[C@@H]1[C@@H](CO)[C@H](C(=O)NC3CCC3)[C@H]2N1C(=O)c1ccccn1 (mixture of isomers) | 0 | / | / | / | 1 | / | /
CCCNC(=O)C[C@@H]1CC[C@H]2[C@@H](COC[C@@H](O)CN2C(=O)c2ccccn2)O1 | 0 | / | / | / | 1 | / | /
COc1ccc2cc3cc(C(=O)NCC4CCCO4)oc3nc2c1 (stereo unspecified) | / | 48* | i | i | / | 66* | 71*
O=C(Nc1ccccc1)Nc1ccc2c(c1)[C@H]1C[C@H](CC(=O)N3CCCCC3)O[C@@H](CO)[C@H]1O2 | 0 | / | / | / | -1 | / | /
O=[N+]([O-])c1ccc(Cl)c2cccnc12 | 0 | -1 | 5 | -1 | 13 | / | /
CC(=O)Nc1cc2c(ccc3ccccc32)oc1=O | 0 | 23* | i | -416 | 9 | 48* | 57*
N#Cc1ccc(CC(=O)c2ccccc2)[nH]c1=O | 0 | 16* | -336 | -86 | 50 | 100* | 98*
Cc1cccc(CNC(=O)Cn2ccc3cc(S(=O)(=O)N4CCCCCC4)ccc32)c1 | 0 | 1 | 14 | 4 | -1 | / | /
COc1ccc(-c2cc(C(=O)OCC(=O)N3CCCC3)c3ccccc3n2)cc1 | / | 17* | -209 | -66 | / | -18 | -28
O=C(OCC(=O)N1CCC(Cc2ccccc2)CC1)c1ccccc1NCCO | 0 | -10 | i | -393 | 8 | / | /
CC(=O)Oc1ccc2c3c(c(=O)oc2c1C)CCCC3 | 0 | 168* | -126 | -55 | -7 | 531* | 500*
C[C@@H]1CN([C@H](C)CO)C(=O)c2cc(C#Cc3ccccc3F)cnc2O[C@H]1CN(C)C(=O)C1CCC1 | 0 | / | / | / | -4 | / | /
CS(=O)(=O)N1[C@@H]2c3ccc(C4=CCCC4)c(=O)n3C[C@@H]2[C@@H](CO)[C@@H]1C(=O)NCCc1ccncc1 | 0 | / | / | / | 0 | / | /
CCN(CC)CC(O)Cn1c2ccccc2c2ccccc21 (stereo unspecified) | / | 0 | -8 | 0 | / | / | /
CO[C@H]1CN(C)C(=O)c2ccc(NS(=O)(=O)c3ccccc3)cc2OC[C@H](C)N(Cc2cccnc2)C[C@@H]1C | 0 | / | / | / | -1 | / | /
OC1CNc2c(ccc3ccccc23)C1 (stereo unspecified) | -1 | 14* | i | -404 | 0 | 1 | -6
OC1c2c(F)cccc2N=C2CCCCN21 (stereo unspecified) | 0 | 14* | i | -275 | 3 | 11 | 8.3*
SMILES | FGF22 binding | KLK7 zymogen act | ADAM10 inh | ADAM17 inh | Ecoli rRNA inh | KLK7 act conf | EDANS interfere | others
CCOC(=O)C1=C(C)NC(C)=C(C(=O)OCC)C1C(=O)OCC(=O)c1ccc2c(c1)OCCO2 | / | -1 | -23 | -15 | / | / | /
O=C(NNC(=S)Nc1ccc(Cl)cc1Cl)c1ccc(N2CCOCC2)c([N+](=O)[O-])c1 | 1 | 0 | 7 | 4 | -22 | / | /
COC(=O)CSc1nc2ccccn2c(=O)c1C=O | 0 | 59* | -92 | -30 | 28 | 77* | 69*
COc1ccc(C[C@@H]2CCn3nncc3COCCCNC2=O)cc1 | / | / | / | / | 5 | / | /
CC(OC(=O)C1=COCCO1)C(=O)Nc1ccc(Oc2ccccc2)cc1 (stereo unspecified) | / | 0 | -3 | -4 | / | / | /
CCCCNC(=O)c1cc2c(=O)n3cccc(C)c3nc2n(Cc2ccncc2)c1=N | / | 45* | i | i | / | 0 | -2
COc1ccc(NC(=O)N2C[C@@H](O)COC[C@@H]3O[C@@H](CC(=O)NCc4ccccc4OC)CC[C@H]32)cc1 | 0 | / | / | / | 0 | / | /
O=C(NCCCN1CCCC1=O)c1cc2nc(-c3ccco3)cc(C(F)(F)F)n2n1 | 0 | 14* | -292 | -113 | -5 | 13* | 2 | K7 EDANS ctr=>69
Cc1nnc(NS(=O)(=O)c2ccc(N=Nc3ccc(N)nc3N)cc2)s1 | 0 | 0 | -50 | -16 | 2 | / | /
CNC(=O)C[C@@H]1CC[C@H]2[C@H](COc3ccc(NC(=O)c4ccc(OC)cc4)cc3C(=O)N2C)O1 | 0 | / | / | / | -1 | / | /
CCCC(=O)Nc1ccc(-c2cn3cccnc3n2)cc1 | 0 | 58* | i | i | 4 | 67* | 63*
C[C@@H]1CCCCO[C@@H](CN(C)Cc2ccc(C(F)(F)F)cc2)[C@@H](C)CN([C@@H](C)CO)C(=O)c2cc(NS(C)(=O)=O)ccc2O1 | 0 | / | / | / | 2 | / | /
O=[N+]([O-])c1cccc(COc2ccc(CN3CCCC3)cc2)c1 | 1 | 0 | -2 | 1 | -4 | / | /
CC(CC(=O)Nc1ccc2c(c1)c(=O)n(C)n2Cc1ccc(Cl)cc1)C(F)(F)F (stereo unspecified) | 0 | 11 | i | -402 | 2 | / | /
COc1ccc(CN(C)C[C@@H]2Oc3ccc(NS(=O)(=O)c4cccs4)cc3C(=O)N([C@@H](C)CO)C[C@@H]2C)cc1 | 0 | / | / | / | -1 | / | /
N=c1c(C(=O)NCc2ccccc2)cc2c(=O)n3ccccc3nc2n1Cc1ccco1 | / | -5 | -370 | -113 | 71 | / | /
O=c1[nH]c2ccccc2nc1-c1cccs1 | / | 32* | i | i | / | 32* | 43*
O=C(NC(=O)c1ccccc1Cl)C(=O)Nc1ccc(Cl)cc1 | 0 | 0 | -3 | -1 | 20 | / | /
CCCN1CCN(CCCNC(=O)c2cc3c(s2)-c2c(C)cccc2OC3)CC1 | 0 | 42* | i | i | 6 | 63* | 71*
CCCSc1nc2ccccc2n1CC(=O)O | 0 | 1 | -1 | 3 | 9 | / | /
